Measured values from PubChem BioAssay (NCATS).
Records with an inconclusive call do not appear. Calls of active or inactive are those of the source. Calls come from the whole dose curve; as a rule, active = well fitted inhibition curve with a large enough effect; inconclusive = small, poorly fitted or top-dose-only effect; inactive = flat fitted curve, though single readings scatter. Bridge positions count the residues as written; N and C are the ends. Square brackets hold non-standard residues; d marks the D form. Peptide text beside a SMILES is read from it. * marks the point of attachment. Octanoyl(6-Me) = CCC(C)CCCCC(=O)*; Dab = NCC[CH](N)C(=O)O

How the values were obtained:
Assay in all cases: qHTS profiling for inhibitors of Plasmodium falciparum proliferation (AID 504749); note: nearly all actives have a fitted effect of over 60% in size
Details in all cases: P. falciparum in erythrocytes, SYBR Green DNA, 72 h; series mostly up to 28.7 µM
3D7 = system: 3D7
Summary of the method: (§1)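 Infected RBCs, 0.3% parasitemia/2.5% Hct final; cpd 72 h, 37 C, 5% CO2; lysis buffer with saponin/triton/SYBR Green I, o/n RT dark; FI 485/535; norm. to artemisinin (0.29 uM) and DMSO.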

AA1029 = system: AA1029
Summary of the method: as §1

ATS95 = system: ATS95
Summary of the method: as §1

C2A = system: C2A
Summary of the method: as §1

CP185 = system: CP185
Summary of the method: as §1

CP237 = system: CP237
Summary of the method: as §1

CP238 = system: CP238
Summary of the method: as §1

CP250 = system: CP250
Summary of the method: as §1

CP260 = system: CP260
Summary of the method: as §1

DFO2036 = system: DFO2036
Summary of the method: as §1

Dd2 = system: Dd2
Summary of the method: as §1

ECU = system: ECU
Summary of the method: as §1

FAB9 = system: FAB9
Summary of the method: as §1

HB3 = system: HB3
Summary of the method: as §1

ICS = system: ICS
Summary of the method: as §1

N140 = system: N140
Summary of the method: as §1

P94_40 = system: P94_40
Summary of the method: as §1

PC15 = system: PC15
Summary of the method: as §1

SC27B = system: SC27B
Summary of the method: as §1

TAB109 = system: TAB109
Summary of the method: as §1

Measured: Potency

CN(C)CCCCCCN(C)C
inactive: 3D7 | AA1029 | ATS95 | C2A | CP185 | CP237 | CP238 | CP250 | CP260 | DFO2036 | Dd2 | ECU | FAB9 | HB3 | ICS | N140 | P94_40 | PC15 | SC27B | TAB109

CCC(C)CCCCC(=O)NC(CCN)C(=O)NC(C(=O)NC(CCN)C(=O)NC1CCNC(=O)C(C(C)O)NC(=O)C(CCN)NC(=O)C(CCN)NC(=O)C(CC(C)C)NC(=O)C(Cc2ccccc2)NC(=O)C(CCN)NC1=O)C(C)O (stereo not given) ({Octanoyl(6-Me)}-[Dab]T[Dab][Dab][Dab]FL[Dab][Dab]T; lactam 4-C; configuration not given here)
inactive: 3D7 | AA1029 | ATS95 | C2A | CP185 | CP237 | CP238 | CP250 | CP260 | DFO2036 | Dd2 | ECU | FAB9 | HB3 | ICS | N140 | P94_40 | PC15 | SC27B | TAB109

S=C1NC=NC2N=CNC12 (stereo not given)
inactive: 3D7 | AA1029 | ATS95 | C2A | CP185 | CP237 | CP238 | CP250 | CP260 | DFO2036 | Dd2 | ECU | FAB9 | HB3 | ICS | N140 | P94_40 | PC15 | SC27B | TAB109

C1OCOCO1
inactive: 3D7 | AA1029 | ATS95 | C2A | CP185 | CP237 | CP238 | CP250 | CP260 | DFO2036 | Dd2 | ECU | FAB9 | HB3 | ICS | N140 | P94_40 | PC15 | SC27B | TAB109

C/C=C\c1ccc(OC)cc1
inactive: 3D7 | AA1029 | ATS95 | C2A | CP185 | CP237 | CP238 | CP250 | CP260 | DFO2036 | Dd2 | ECU | FAB9 | HB3 | ICS | N140 | P94_40 | PC15 | SC27B | TAB109

NC1=NC(S)C2N=CN=C2N1 (stereo not given)
inactive: 3D7 | AA1029 | ATS95 | C2A | CP185 | CP237 | CP238 | CP250 | CP260 | DFO2036 | Dd2 | ECU | FAB9 | HB3 | ICS | N140 | P94_40 | PC15 | SC27B | TAB109
